Inconclusive results are not listed. Activity calls are given as the source filed them. Calls follow the shape of the dose curve; as a rule, active = well fitted inhibition curve with a large enough effect; inconclusive = small, poorly fitted or top-dose-only effect; inactive = no such curve, though single readings can be large or run the other way.
Test: Acumen qHTS Assay for Inhibitors of the mTORC1 Signaling Pathway in MEF (Tsc2-/-, p53-/-) Cells: Hit Validation;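 also: phospho-rpS6 Ser235/236 immunofluorescence normalized to propidium iodide cell count; nearly all actives have a fitted effect of over 65% in size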;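 as to activity change, negative = inhibition: cells exposed to compound for 24 hours; plate controls were DMSO for no effect and 7.5 nM rapamycin control for full effect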
Settings: Acumen imaging; activity change, negative = inhibition: at 37.3 µM (top of the series)
Potency is read from the fitted curve at half-maximal effect.

| Structure (SMILES) | activity change, negative = inhibition | Potency |
| --- | --- | --- |
| CCc1ccc(S(=O)(=O)c2nnn(-c3ccc(F)cc3)c2N)cc1 | -3.55% | – |
| CCC1CN(C(=O)NCc2ccc(F)cc2)c2cc(C)ccc2O1 (stereo unspecified) | 0.784% | – |
| CCS(=O)(=O)c1ncc(Cl)c(C(=O)N(Cc2ccccc2)Cc2ccco2)n1 | – | 5.21 µM (active) |
| COc1ccc(C(=O)c2sc(Nc3ccccc3)nc2N)cc1 | -4.73% | – |
| Cc1ccc(S(=O)(=O)c2nc(-c3cccs3)oc2SCC(=O)Nc2cc(C)cc(C)c2)cc1 | -132% | – |
| Cc1ccccc1CN1C(=O)C(O)(CC(=O)c2cccc(Br)c2)c2ccccc21 (stereo unspecified) | -20% | – |
| CCCCOc1cccc(C(=O)N(Cc2cccs2)c2ccc(OC)cc2)c1 | – | 16.5 µM (active) |
| CCC1CCc2nc3sc(C(=O)Nc4cccc(F)c4)c(N)c3cc2C1 (stereo unspecified) | – | 5.21 µM (active) |
| CN1CCC(Nc2ncc3ncnc(Nc4ccc(F)c(Cl)c4)c3n2)CC1 | -95% | – |
| Cc1oc(-c2ccccc2F)nc1Cn1c(SCc2cccc(Cl)c2)nc2ccncc21 | -12.7% | – |
| CCc1nnc(SC(CC)C(=O)Nc2cccc(OC)c2)c2cc3oc(C)cc3n12 (stereo unspecified) | -6.5% | – |
| Cc1ccc(C)c(CN2C(=O)C(=O)c3ccccc32)c1 | – | 1.47 µM (active) |
| COc1cccc(-n2c(-c3ccc(C)cc3)cc3c2CC(C)(C)CC3=O)c1 | -34.9% | – |
| CC(C)S(=O)(=O)c1oc(-c2ccc(F)cc2)nc1S(=O)(=O)c1ccc(F)cc1 | -95% | – |
| Cc1cc(C)cc(NC(=O)c2cnn(-c3ccc(C)c(C)c3)c2C2CCNCC2)c1 | -31.5% | – |
| CCOC(=O)c1ccc(N2C(=O)c3n[nH]c(C)c3C2c2cccc(Br)c2)cc1 (stereo unspecified) | 4.8% | – |

Source: PubChem BioAssay AID651784 (National Center for Advancing Translational Sciences (NCATS), 2012)
